Screening results: PubChem BioAssay, National Center for Advancing Translational Sciences (NCATS)
Sampled rows, rich in hits. Any-hit rate of the full collection: about 11%.
Luciferase inh: Photinus pyralis luciferase inhibition; P08659; purified P. pyralis luciferase, luminescence, biochemical; Potency, µM (highest dose often 115 µM), most hits filed as inhibitors; hit rate 2.5% among 76,000; AID 1347043; further: on the % scale 0 is the no-effect control and ±100 the full control effect; nearly all actives have a fitted effect of over 65% in size
Target sequence (P08659 whole entry, looked up): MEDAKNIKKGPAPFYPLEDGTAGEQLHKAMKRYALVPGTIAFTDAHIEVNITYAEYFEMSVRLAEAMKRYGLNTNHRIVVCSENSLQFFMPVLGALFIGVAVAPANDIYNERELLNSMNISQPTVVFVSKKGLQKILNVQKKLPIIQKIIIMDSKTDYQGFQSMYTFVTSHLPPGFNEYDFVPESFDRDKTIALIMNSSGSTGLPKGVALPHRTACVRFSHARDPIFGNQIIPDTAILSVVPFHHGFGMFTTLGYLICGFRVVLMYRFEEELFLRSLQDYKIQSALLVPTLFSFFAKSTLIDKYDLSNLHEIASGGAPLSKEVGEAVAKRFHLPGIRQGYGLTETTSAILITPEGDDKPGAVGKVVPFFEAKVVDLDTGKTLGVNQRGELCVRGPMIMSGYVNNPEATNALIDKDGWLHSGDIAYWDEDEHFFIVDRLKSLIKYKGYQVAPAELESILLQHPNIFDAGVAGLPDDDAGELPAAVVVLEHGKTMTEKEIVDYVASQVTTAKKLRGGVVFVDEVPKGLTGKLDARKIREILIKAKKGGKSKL
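Cell-free enzyme assay, 10nM P. pyralis luciferase, luciferin and ATP each at 10uM. Inhibition profiled over a 6-point titration, read as luminescence.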
hNpr1 antagonist: human Npr1 receptor antagonism; hit rate 1.6% among 76,000; AID 1347048; Potency, µM (highest dose often 46.3 µM), inactives show at the top dose activity change, negative = inhibition, hits mostly inhibitors; P16066; HEK293 hNpr1 GloSensor cGMP, ANP-stimulated luminescence; calls by dose curve; further: on the % scale 0 is the no-effect control and ±100 the full control effect; nearly all actives have a fitted effect of over 60% in size
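HEK293 cells stably expressing human Npr1 and cGMP GloSensor pGS-40F, loaded 2 h with 2% GloSensor reagent, given compound 30 min at room temperature. Luminescence read before and 20 min after 0.1 nM hNppA.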
HEK cytotox: kills HEK 293 cells | HEK 293 viability, ATP luminescence (CellTiter-Glo), 48-72 h | Potency, µM (series often up to 115 µM), without a hit: top-dose activity change, negative = cytotoxicity, usual class: inhibitors | hit rate 6.6% among 94,000 | AID 1345083; further: on the % scale 0 is the no-effect control and ±100 the full control effect; nearly all actives have a fitted effect of over 60% in size
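Read-out: CellTiter-Glo ATP luminescence. Cells: HEK 293, 250 cells/well. Exposure: 48 or 72 hr, 37 degree Celsius.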
3T3 cytotox: kills NIH 3T3 cells; NIH 3T3 viability, CellTiter-Glo ATP luminescence, 48-72 h; Potency, µM (doses to about 96.7 µM), without a hit: at the highest dose activity change, negative = cytotoxicity, hits mostly inhibitors; hit rate 4.3% among 94,000; AID 1345082; further: on the % scale 0 is the no-effect control and ±100 the full control effect; nearly all actives have a fitted effect of over 55% in size
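Mouse fibroblast NIH 3T3 cells, 400 per well, received compound via pintool and were incubated for 48 or 72 hr prior to CellTiter-Glo ATP luminescence measurement.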
NPR1 antag cnf: hNpr1 antagonism, confirmation assay; shares compounds with hNpr1 antagonist; HEK293 hNpr1 cGMP GloSensor luminescence, ANP-stimulated; Potency, µM (highest dose often 57.6 µM), inactives show at the highest dose activity change, negative = inhibition, usual class: inhibitors; hit rate 76% among 1,400; AID 1347044; calls by dose curve; further: nearly all actives have a fitted effect of over 70% in size
Npr2 selectivity: antagonizes human Npr2, subtype selectivity check; AID 1347046; hit rate 67% among 1,400; shares compounds with hNpr1 antagonist; Potency, µM (titrated, usually from 57.6 µM), for inactives: at the highest dose activity change, negative = inhibition, most hits filed as inhibitors; HEK293 hNpr2 GloSensor cGMP luminescence, CNP-stimulated; calls by dose curve; further: nearly all actives have a fitted effect of over 70% in size
FLuc inh counter: counter-screen for Npr1 antagonists: firefly luciferase inhibitors; shares compounds with hNpr1 antagonist; purified FLuc enzyme, luminescence, Km substrate; Potency, µM (doses to about 57.6 µM), for inactives: top-dose activity change, negative = inhibition, hits mostly inhibitors; hit rate 0.7% among 1,400; further: 0% is about no effect
GloSensor ctrl: control cell line activity, Npr1 antagonist counter-screen | shares compounds with hNpr1 antagonist | HEK293 GloSensor cGMP, SNP-stimulated, luminescence | Potency, µM (series often up to 57.6 µM), inactives show at the top dose activity change, negative = inhibition, hits mostly inhibitors | hit rate 69% among 1,400 | AID 1347051; calls by dose curve; further: on the % scale 0 is the no-effect control and ±100 the full control effect; nearly all actives have a fitted effect of over 70% in size
Numbers without * were called inactive; [ ] = another dose, or the depositor's remark. Unless noted, the call rests on the fitted dose curve; in most records, active means well fitted curve in the direction sought with a large enough effect; inconclusive means small, poorly fitted or top-dose-only effect, or another doubt; inactive means no such curve, though single readings can be large; an effect the other way counts as inactive or inconclusive. Potency means the concentration at half of the fitted maximal effect.

For Cc1cccc(NC(=O)N2CCC(Cc3nc(-c4ccccc4)n[nH]3)CC2)c1 the results were Luciferase inh inactive, hNpr1 antagonist 1%, HEK cytotox inactive and 3T3 cytotox -13%.
For O=C(N[C@H]1CO[C@H]2[C@@H]1OC[C@@H]2Nc1nccc(C2CCCC2)n1)c1ccccc1 the results were Luciferase inh inactive, hNpr1 antagonist 28µM*, HEK cytotox 63µM*, 3T3 cytotox -46%[174 µM], NPR1 antag cnf 35µM*, Npr2 selectivity 35µM*, FLuc inh counter -7%[86.2 µM] and GloSensor ctrl 40µM*.
Screening COCCN1CC(CO)C2(CCN(Cc3cccs3)CC2)C1 (stereo not given) returned Luciferase inh inactive, hNpr1 antagonist 9%, HEK cytotox inconclusive and 3T3 cytotox -8%.
For CCOC(=O)CN1C(=O)CCN(C(=O)c2ccccc2OCC)CC(OC)c2ccccc21 (stereo not given) the results were HEK cytotox -37%[57.5 µM] and 3T3 cytotox inconclusive.
For CCc1ccc(CNC(=O)C2CCN(c3cc(C(F)(F)F)ncn3)CC2)cc1 the results were Luciferase inh inactive, hNpr1 antagonist 14µM*, HEK cytotox inconclusive, 3T3 cytotox inconclusive, NPR1 antag cnf 22µM*, Npr2 selectivity 17µM*, FLuc inh counter 4% and GloSensor ctrl 14µM*.
`Cc1nnc2ccc(N3CCN(C(=O)c4cccnc4)CC3)nn12` gave HEK cytotox -1%[172 µM] and 3T3 cytotox -11%[138 µM].
`CNC(=O)c1cc(C2CC2)nc2onc(C3CCN(C(=O)c4cccc(OC)c4)C3)c12` (stereo not given) gave HEK cytotox inactive and 3T3 cytotox -4%.
Screening Cc1cn2nc(C(=O)N3CCC(NC(=O)c4ccc[nH]4)CC3)cc2c(=O)[nH]1 returned Luciferase inh inactive, hNpr1 antagonist 14%, HEK cytotox -4% and 3T3 cytotox -29%.
`O=C1Cc2c(-c3ccccc3Oc3ccccc3)n[nH]c2CN1Cc1ccccn1` gave Luciferase inh inactive, hNpr1 antagonist -5%[70.6 µM], HEK cytotox inconclusive and 3T3 cytotox inconclusive.
O=C(NCC1CN(C(=O)Nc2ccccc2)CC12CCOCC2)N1CCCC1 (stereo not given) was read as HEK cytotox -5% and 3T3 cytotox -17%.
For CC(C)NC(=O)N1C[C@@H](F)[C@@H](OCc2nc3ccccc3o2)C1 the results were Luciferase inh inactive, hNpr1 antagonist -2%[70.6 µM], HEK cytotox -6%[172 µM] and 3T3 cytotox -13%[174 µM].
Cn1ncc2c(C(=O)NC(C)(C)C)cc(-c3ccccc3C(F)(F)F)nc21 was read as HEK cytotox inconclusive and 3T3 cytotox -29%.
Cc1cc(CNC(=O)c2cc(C(C)C)nn2C)c2[nH]c(C)c(C)c2c1 was read as Luciferase inh inactive, hNpr1 antagonist 7.1µM*, HEK cytotox 40µM*, 3T3 cytotox inconclusive, NPR1 antag cnf 6.9µM*, Npr2 selectivity 6.9µM*, FLuc inh counter -2% and GloSensor ctrl 4.8µM*.
`Clc1ccc2nc(N3CCC(NCCc4cccnc4)CC3)sc2c1` gave Luciferase inh inactive, hNpr1 antagonist 13µM*, HEK cytotox 14µM*, 3T3 cytotox 18µM*, NPR1 antag cnf 24µM*, Npr2 selectivity 24µM*, FLuc inh counter -28% and GloSensor ctrl 22µM*.
Screening COc1ccc(-c2noc(CC3CCN(C(=O)c4ccc(OC)nc4OC)CC3)n2)cc1 returned Luciferase inh inactive, hNpr1 antagonist 4µM*, HEK cytotox 20µM*, 3T3 cytotox inconclusive, NPR1 antag cnf 5.4µM*, Npr2 selectivity 8.6µM*, FLuc inh counter 2% and GloSensor ctrl 6.1µM*.
Screening CCN1CCN(C(=O)c2cc(-c3cc(Cl)cc(Cl)c3)nc3c2cnn3C)CC1 returned HEK cytotox -2% and 3T3 cytotox -25%.
CCC1=C(C(=O)OC)C(c2ccc(C)cc2C)N2C(CC(=O)N3CCCCC3C)=CSC2=N1 (stereo not given) was read as Luciferase inh inactive, hNpr1 antagonist -12%, HEK cytotox inconclusive and 3T3 cytotox inconclusive.
`COc1ccc(C2Cn3nnc(-c4noc(-c5ccoc5)n4)c3CO2)cc1` (stereo not given) gave Luciferase inh inactive, hNpr1 antagonist inconclusive, HEK cytotox -5% and 3T3 cytotox -8%.
For O=C(N[C@H]1CO[C@H]2[C@@H]1OC[C@@H]2n1nnnc1Oc1ccc2c(c1)OCO2)c1ccc(C(F)(F)F)cc1 the results were Luciferase inh inactive, hNpr1 antagonist 7.9µM*, HEK cytotox inconclusive, 3T3 cytotox inconclusive, NPR1 antag cnf 6.9µM*, Npr2 selectivity 8.6µM*, FLuc inh counter -3% and GloSensor ctrl 5.4µM*.
CC(C)NC(=O)N1CCNc2cnc(Nc3cccc(C(F)(F)F)c3)nc2C1 was read as Luciferase inh inactive, hNpr1 antagonist 13µM*, HEK cytotox 35µM*, 3T3 cytotox 40µM*, NPR1 antag cnf 18µM*, Npr2 selectivity 22µM*, FLuc inh counter -1%[86.2 µM] and GloSensor ctrl 16µM*.
`C[S+](=O)([O-])c1ccc(-c2ncc3c(n2)OCCN(Cc2ccc(F)cc2F)C3=O)cc1` gave Luciferase inh inactive, hNpr1 antagonist -10%, HEK cytotox inconclusive and 3T3 cytotox -17%.
Screening Cc1ccc(C2Cn3nnc(C(=O)N4CCN(C(=O)c5cccc(Cl)c5)CC4)c3CO2)cc1 (stereo not given) returned Luciferase inh inactive, hNpr1 antagonist inconclusive, HEK cytotox 32µM*, 3T3 cytotox inconclusive, NPR1 antag cnf 15µM*, Npr2 selectivity 22µM*, FLuc inh counter 2% and GloSensor ctrl 14µM*.
Screening O=C(Nc1ccccc1)c1cnc2n1CCN(CC1CCCC1)CC2 returned Luciferase inh inactive, hNpr1 antagonist 1%[70.6 µM], HEK cytotox -22%[172 µM] and 3T3 cytotox inconclusive.
O=C(Nc1ccc(Oc2ccccc2)cc1)N[C@H]1CO[C@H]2[C@@H]1OC[C@@H]2n1nnnc1Oc1ccc(-n2ccnc2)cc1 was read as Luciferase inh inactive, hNpr1 antagonist 11µM*, HEK cytotox 40µM*, 3T3 cytotox inconclusive, NPR1 antag cnf 22µM*, Npr2 selectivity 22µM*, FLuc inh counter -1% and GloSensor ctrl 17µM*.
